FBPA coupling cs: coupling enzyme interference in Giardia aldolase counter-screen. coupling enzyme system counterscreen, AmpLite Red fluorescence. activity change, negative = inhibition, % at 58.2 µM, hits read low. 290,000 tested, 0.67% active. AID 2472; in the data active means activity change below about -30%
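Coupling enzymes only (glyceraldehyde-3-phosphate) + compound, at 57.5 uM final, 10 min RT; add substrate/coupling/AmpLite Red mix, 20 min RT; fluorescence ex 525/em 598 nm. Actives flag coupling-system interference.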
GALK inhibitor: galactokinase (human) inhibition; 270,000 tested, 0.007% active; Purified GALK, Kinase-Glo residual ATP luminescence; Potency, µM (highest dose often 57.5 µM), hits mostly inhibitors
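The enzyme phosphorylates galactose (100 uM) using ATP (35 uM); inhibition is detected as higher residual ATP, quantified by bioluminescence after 1 h reaction at room temperature, pH 8.0.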
USP2a block: USP2a (human) protease inhibition. O75604. USP2 core, Ub-CHOP2 coupled fluorogenic reporter, 485/531. Potency, µM (series often up to 38.3 µM), usual class: inhibitors. 330,000 tested, 0.01% active. AID 463254
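Cell-free coupled assay: 10nM USP2 core preincubated 30min RT with compound in Tris-HCl pH 8.0/CaCl2/CHAPS buffer, then 25nM Ub-CHOP2 and 25nM reporter substrate; fluorescence (Ex 485/Em 531) read after 60min RT, normalized to NEM inhibition, concentration-response curves fitted.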
PLK1 PBD block: inhibitors of human PLK1 polo-box domain binding; P53350; Plk1 PBD binding of FITC phosphopeptide, fluorescence polarization; Potency, µM, usual class: inhibitors; 360,000 tested, 2.8% active; AID 720504; further: series mostly up to about 57 µM; nearly all actives have a fitted effect of over 65% in size
Target sequence (P53350 whole entry, looked up, the tested form may be a part): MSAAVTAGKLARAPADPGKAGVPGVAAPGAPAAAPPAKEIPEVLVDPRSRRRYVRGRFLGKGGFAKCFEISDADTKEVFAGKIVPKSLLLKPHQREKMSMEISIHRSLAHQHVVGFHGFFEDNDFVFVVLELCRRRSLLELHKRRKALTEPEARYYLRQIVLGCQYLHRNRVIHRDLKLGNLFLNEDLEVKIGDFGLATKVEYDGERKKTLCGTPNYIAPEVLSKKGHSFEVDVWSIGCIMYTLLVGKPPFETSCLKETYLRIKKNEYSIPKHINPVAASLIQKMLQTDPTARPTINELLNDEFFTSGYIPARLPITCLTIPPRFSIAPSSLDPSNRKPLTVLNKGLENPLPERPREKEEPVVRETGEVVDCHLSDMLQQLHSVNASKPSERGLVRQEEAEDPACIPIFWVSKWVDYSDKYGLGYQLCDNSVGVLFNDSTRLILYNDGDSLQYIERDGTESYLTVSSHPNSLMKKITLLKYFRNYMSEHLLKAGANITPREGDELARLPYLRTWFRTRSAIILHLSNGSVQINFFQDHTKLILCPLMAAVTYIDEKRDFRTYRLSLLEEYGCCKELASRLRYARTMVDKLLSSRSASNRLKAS
USP1 inh: blocks the human USP1/UAF1 deubiquitinase complex. 390,000 tested, 0.23% active. AID 743255. O94782. Potency, µM (titrated, usually from 57.1 µM), actives largely listed as inhibitors. recombinant USP1/UAF1, Ub-Rhodamine cleavage fluorescence; further: nearly all actives have a fitted effect of over 60% in size
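1 nM enzyme complex + cpd, 15 min RT; start with Ub-Rho 150nM final; kinetic fluorescence ex 480/em 540, 6 reads q60 s. Buffer 50mM HEPES pH 7.8, 0.5mM EDTA, 0.1 mg/ml BSA, 1mM TCEP, 0.01% Tween-20.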
VDR inh: vitamin D3 receptor (human) inhibition | P11473 | VDR-SRC2-3 peptide fluorescence polarization, 2 h | Potency, µM, hits mostly inhibitors | 400,000 tested, 0.93% active | AID 504847
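Compounds are added to VDR with labelled SRC2-3 coactivator peptide and held 2 h at room temperature. Inhibition of the VDR–peptide interaction is then read as a change in fluorescence polarization.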
Each line names hits and unclear results; the compound was inactive in the other large screens. This is a sample that favours compounds with a hit; in the whole collection about 3.2% have one here. Unless noted, the call rests on the fitted dose curve; in most records, active means well fitted curve in the direction sought with a large enough effect; inconclusive means small, poorly fitted or top-dose-only effect, or another doubt; inactive means no such curve, though single readings can be large; an effect the other way counts as inactive or inconclusive.

CCOc1ccc2[nH]cc(S(=O)(=O)c3ccc(C)cc3)c(=O)c2c1	none
Cc1[nH][nH]c(=O)c1C(c1ccc(-c2ccc(Cl)c(Cl)c2)o1)c1c(C)[nH][nH]c1=O	FBPA coupling cs -45.4, PLK1 PBD block 15µM, USP1 inh inconclusive, VDR inh 79.4µM
CCOC(=O)C1=C(C)OC(=Cc2ccccc2)C1=O	none (no result: FBPA coupling cs, GALK inhibitor, USP2a block, VDR inh)
O=C(Cc1cccs1)N/N=C/c1ccccn1	none
O=C1CN(C(=O)Cc2ccc(F)cc2)C(c2ccccc2)c2cc(Cl)ccc2N1 (centres undefined)	none (no result: FBPA coupling cs, GALK inhibitor, USP2a block, PLK1 PBD block)
COc1ccc(C)cc1-n1nnnc1SCC1CCCO1 (centres undefined)	PLK1 PBD block 23.8µM
COc1ccc(OCCCC(=O)Nc2nc(-c3ccccn3)cs2)cc1	PLK1 PBD block 27µM
O=C(CCCc1ccccc1)Nc1ccc(Br)cc1F	PLK1 PBD block 6.7µM, VDR inh 22µM
COc1ccc(-c2cc(C(=O)NCc3cccs3)no2)cc1	none
CC(C)CN(Cc1c(O)ccc2ccccc12)CC(C)C	PLK1 PBD block inconclusive
O=C(CSc1nc2c(cnn2-c2cccc(Cl)c2)c(=O)[nH]1)NCCC1=CCCCC1	none (no result: FBPA coupling cs, GALK inhibitor)
CCCCNC(=O)CSc1nc(CCC)nc2ccccc12	none
Cc1ccc(C(=O)CSc2nccn2-c2ccccc2)cc1	PLK1 PBD block 21.2µM
CC12CCC(C(=O)N(CSC(=S)N/N=C\c3ccccc3)C1=O)C2(C)C (centres undefined)	PLK1 PBD block 3.36µM
Nc1ccc2nc(SCc3ccccc3F)sc2c1	PLK1 PBD block 15µM, USP1 inh inconclusive (no result: GALK inhibitor)
O=C(COc1cccc(Cl)c1)NNC(=S)Nc1ccccc1	PLK1 PBD block 24µM, VDR inh inconclusive
Cc1ccc(NC(=O)C2CCN(C(=O)[C@@H]3Cc4ccccc4CN3)CC2)cc1	none
CC(C)=C1C2CCC1C(C(=O)Nc1sc(C)c(-c3ccc(C(C)C)cc3)c1C(N)=O)C2C(=O)O (centres undefined)	PLK1 PBD block 29.9µM
CCn1cc(CCC(=O)NCc2ccc(C)cc2)c2ccccc21	none (no result: FBPA coupling cs, GALK inhibitor, USP2a block, PLK1 PBD block)
Cc1[nH][nH]c(=O)c1C(c1ccc(N(C)C)c(Br)c1)c1c(C)[nH][nH]c1=O	none
CCOC(=O)C1=C(C)N=C2SC(C(=O)OC)=CC(=O)N2C1c1cccc(OC)c1 (centres undefined)	none
CC1(C)CC(=O)C=C(NC2=CC3OC(c4ccccc4)OCC3OC2=O)C1 (centres undefined)	VDR inh inconclusive (no result: GALK inhibitor)
CC(=O)Nc1ccc(S(=O)(=O)NCC(CCC(=O)O)C(F)(F)F)cc1 (centres undefined)	PLK1 PBD block 13.4µM, VDR inh inconclusive
COc1ccc(C(=O)Oc2c(Sc3ccccc3)c(C)nn2-c2ccccc2)c(OC)c1	none (no result: FBPA coupling cs, GALK inhibitor, USP2a block, PLK1 PBD block)
Cc1nc2[nH]onc2c2nccc(=O)c12	none
O=C1CCC/C1=C\Nc1ccc(Cl)c([N+](=O)[O-])c1	none
O=C(Nc1ccnn1C1CCN(Cc2ccccc2OCCO)CC1)c1cccc(F)c1	none (no result: FBPA coupling cs)
Cc1[nH][nH]c(=O)c1C(c1ccc(-c2ccc(F)cc2)o1)c1c(C)[nH][nH]c1=O	FBPA coupling cs -36.8, PLK1 PBD block 23.8µM, USP1 inh inconclusive, VDR inh 31.6µM
CCOC(=O)N(CC)OC(=O)Nc1ccc(Cl)cc1	PLK1 PBD block 8.44µM
Cc1cccc(N(CC(=O)N/N=C/c2cc([N+](=O)[O-])ccc2Cl)S(C)(=O)=O)c1C	FBPA coupling cs -59 (no result: GALK inhibitor)
Cc1ccc(C2CC(=O)Nc3c2ccc2ccccc32)cc1[N+](=O)[O-] (centres undefined)	none
Cc1ccc(OCC(=O)N(Cc2ccc(C)o2)C2CCS(=O)(=O)C2)cc1 (centres undefined)	PLK1 PBD block 27µM, VDR inh inconclusive
COC(=O)c1c(NC(=O)Cc2cccs2)sc2c1CCC(C)C2 (centres undefined)	PLK1 PBD block 21.2µM
CC1(C)CC(NS(=O)(=O)c2ccc(Cl)cc2)CC(C)(C)N1	VDR inh 89µM
Cc1ccc(NC(=O)Cn2nc(-c3ccc(Cl)cc3)c3ccccc3c2=O)cc1	none (no result: FBPA coupling cs, GALK inhibitor, USP2a block, PLK1 PBD block)
Cc1ccc(-c2nc3ccccc3nc2-c2ccccc2)cc1	none
Cc1ccc(S(=O)(=O)Nc2ccccc2C(=O)Nc2nc(-c3ccc(F)cc3)cs2)cc1	USP2a block inconclusive, PLK1 PBD block 27µM
COc1cc(NS(=O)(=O)c2ccc(NC(=S)NC(=O)/C=C/c3ccco3)cc2)ncn1	PLK1 PBD block 13µM
O=C(Cc1ccccc1)NC(NC(=S)Nc1cc(Cl)ccc1Cl)C(Cl)(Cl)Cl (centres undefined)	none
O=[N+]([O-])c1cc(C(F)(F)F)cc([N+](=O)[O-])c1NN=C1CCCCC1	PLK1 PBD block inconclusive, VDR inh 50µM
